Assay results: PubChem BioAssay (Tox21)
Inconclusive results are not listed. Where a call stands in place of a potency, no number is given. More than one record can exist for a structure, and the calls need not agree. Calls of active or inactive are those of the source. The call rests on the fitted dose curve; in most records, active means well fitted activation curve with a large enough effect in the repeat runs; inconclusive means weak or mixed curves; inactive means flat fitted curve, though single readings scatter.

Experiment: A CellTox Green Cytotoxicity Assay to monitor cytotoxicity in HepG2 cells - 40 hour (AID 1224879); further: nearly all actives have a fitted effect of over 40% in size
Details: CellTox Green fluorescence; series mostly up to 76.8 µM
How it was run: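 Measurements at 0, 8, 16, 24, 32 and 40 h of treatment captured CellTox Green fluorescence in HepG2 cells that had been co-plated with reagent and preincubated 5 h at 37 C/5% CO2.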
Potency means the concentration at half of the fitted maximal effect.

| Compound | Potency |
| --- | --- |
| CCCCC(CC)COC(=O)c1ccc(C(=O)OCC(CC)CCCC)c(C(=O)OCC(CC)CCCC)c1 (centres undefined) | inactive |
| C=C(C)C(=O)OCC1CO1 (centres undefined) | inactive |
| CCOC(=S)S | inactive |
| CCN(CC)N=O | inactive |
| COc1ccc(C(CN(C)C)C2(O)CCCCC2)cc1 (centres undefined) | inactive |
| CCCCCCCCCCCOC(=O)c1ccccc1C(=O)OCCCCCCCCCCC | inactive |
| c1ccc(P(c2ccccc2)c2ccccc2)cc1 | inactive |
| Cc1ccc(OP(=O)(Oc2ccc(C)cc2)Oc2ccc(C)cc2)cc1 | 4.36 µM (active) and inactive |
| COc1ccc(C=O)cc1 | inactive |
| CNC(=O)Oc1cccc2c1OC(C)(C)O2 | inactive |
| O=C1C=CC(=O)C=C1 | inactive |
| C=CC(=O)OCCO | inactive |
| CCN(CC)C(=O)/C(Cl)=C(\C)OP(=O)(OC)OC | inactive |
| Nc1cccnc1 | inactive |
| Nc1ccc(Cl)c(Cl)c1 | inactive |
| CCCCN(CC)c1c([N+](=O)[O-])cc(C(F)(F)F)cc1[N+](=O)[O-] | inactive |
| CCC(CC)Nc1c([N+](=O)[O-])cc(C)c(C)c1[N+](=O)[O-] | inactive |
| CCCCCCCCOC(=O)c1ccccc1C(=O)OCCCCCCCC | inactive |
| C1=Cc2cccc3cccc1c23 | inactive |
| CCOCN(C(=O)CCl)c1c(C)cccc1CC | inactive |
| CCN(CC)C(=O)SCc1ccc(Cl)cc1 | inactive |
| COP(=S)(OC)Oc1cc(Cl)c(Cl)cc1Cl | inactive |
| C[C@]12CCC(=O)C(O)=C1CC[C@@H]1[C@@H]2CC[C@]2(C)C(=O)CC[C@@H]12 | inactive |
| O=[N+]([O-])c1cccc2ccccc12 | inactive |
